Laboratory results taken from PubChem BioAssay AID1159580 (chemical genetic matrix, 2015).
The campaign covered roughly 5,500 compounds. About 2,000 (36%) were called active. Not shown: some 18% with an inconclusive outcome. Rule as the data show it: active = normalized growth mostly below about 0.91 (no sharp cut-off); inconclusive = no clear call, values can overlap the other calls; inactive = mostly above about 0.92. This is one part of the list.

Experiment: chemical genetic growth profiling, strain panel (AID 1159580);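 also: tested at 20 µM; growth read once vehicle control cultures reached saturation at 30 °C; 1 = growth at the plate median or of vehicle wells; lower values mean less growth of the strain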
Conditions: growth OD

Measured: normalized growth

CC(C)CCCC(C)C1CCC2C3CC[C@H]4CCCC[C@]4(C)C3CC[C@]12C (some centres not stated)
inactive: S. cerevisiae deletion strains, locus YJR075W, strain HOC1, hits give low values 0.965 | S. cerevisiae deletion strains, locus YKL009W, strain mrt4, hits give low values 1.01 | S. cerevisiae deletion strains, locus YKL068W, hits give low values 0.993 | S. cerevisiae deletion strains, locus YKL085W, strain MDH1 (second series), hits give low values 1.02 | S. cerevisiae deletion strains, locus YKL085W, strain MDH1, hits give low values 1.02 | S. cerevisiae deletion strains, locus YKL160W, strain elf1, hits give low values 0.998 | S. cerevisiae deletion strains, locus YKL190W, strain CNB1, hits give low values 0.98 | S. cerevisiae deletion strains, locus YKR001C, strain vps1, hits give low values 0.996 | S. cerevisiae deletion strains, locus YKR026C, strain gcn3, hits give low values 0.998 | S. cerevisiae deletion strains, locus YKR091W, strain srl3, hits give low values 1.02 | S. cerevisiae deletion strains, locus YLL001W, strain dnm1, hits give low values 1.02 | S. cerevisiae deletion strains, locus YLL026W, hits give low values 1.02 | S. cerevisiae deletion strains, locus YLL041C, strain sdh2, hits give low values 1.01 | S. cerevisiae deletion strains, locus YLR027C, strain aat2, hits give low values 1.01 | S. cerevisiae deletion strains, locus YLR039C, strain RIC1, hits give low values 0.951 | S. cerevisiae deletion strains, locus YLR058C, strain SHM2, hits give low values 0.967 | S. cerevisiae deletion strains, locus YLR102C, strain apc9, hits give low values 0.977 | S. cerevisiae deletion strains, locus YLR113W, strain HOG1, hits give low values 1.03 | S. cerevisiae deletion strains, locus YLR221C, strain rsa3, hits give low values 1.02 | S. cerevisiae deletion strains, locus YLR258W, strain gsy2, hits give low values 1.02 | S. cerevisiae deletion strains, locus YLR262C, strain YPT6 (second series), hits give low values 1.02 | S. cerevisiae deletion strains, locus YLR262C, strain YPT6, hits give low values 0.945 | S. cerevisiae deletion strains, locus YLR268W, strain sec22, hits give low values 0.966 | S. cerevisiae deletion strains, locus YLR320W, strain mms22, hits give low values 1.02 | S. cerevisiae deletion strains, locus YLR330W, strain CHS5, hits give low values 0.999 | S. cerevisiae deletion strains, locus YLR342W, strain FKS1 (second series), hits give low values 1.04 | S. cerevisiae deletion strains, locus YLR342W, strain FKS1, hits give low values 1.02 | S. cerevisiae deletion strains, locus YLR357W, strain rsc2, hits give low values 1.04 | S. cerevisiae deletion strains, locus YLR370C, strain arc18, hits give low values 1.02 | S. cerevisiae deletion strains, locus YLR371W, strain rom2, hits give low values 0.998 | S. cerevisiae deletion strains, locus YLR384C, strain iki3, hits give low values 1.02 | S. cerevisiae deletion strains, locus YLR418C, strain cdc73, hits give low values 0.952 | S. cerevisiae deletion strains, locus YML016C, strain PPZ1, hits give low values 0.986 | S. cerevisiae deletion strains, locus YML032C, strain rad52, hits give low values 1 | S. cerevisiae deletion strains, locus YML120C, strain ndi1, hits give low values 1.02 | S. cerevisiae deletion strains, locus YML124C, strain tub3, hits give low values 1 | S. cerevisiae deletion strains, locus YMR058W, strain fet3, hits give low values 1.01 | S. cerevisiae deletion strains, locus YMR078C, strain ctf18, hits give low values 0.99 | S. cerevisiae deletion strains, locus YMR125W, strain sto1, hits give low values 1.03 | S. cerevisiae deletion strains, locus YMR129W, hits give low values 1.02 | S. cerevisiae deletion strains, locus YMR205C, strain PFK2, hits give low values 1.04 | S. cerevisiae deletion strains, locus YMR223W, strain ubp8, hits give low values 1 | S. cerevisiae deletion strains, locus YMR231W, strain pep5, hits give low values 1.02 | S. cerevisiae deletion strains, locus YMR263W, strain SAP30, hits give low values 0.949 | S. cerevisiae deletion strains, locus YMR307W, strain GAS1, hits give low values 1.07 | S. cerevisiae deletion strains, locus YNL067W, strain RPL9B, hits give low values 0.953 | S. cerevisiae deletion strains, locus YNL071W, strain lat1, hits give low values 1.01 | S. cerevisiae deletion strains, locus YNL128W, strain TEP1, hits give low values 0.941 | S. cerevisiae deletion strains, locus YNL153C, strain GIM3, hits give low values 0.962 | S. cerevisiae deletion strains, locus YNL183C, strain NPR1, hits give low values 0.922 | S. cerevisiae deletion strains, locus YNL209W, strain ssb2, hits give low values 1.02 | S. cerevisiae deletion strains, locus YNL233W, strain BNI4, hits give low values 0.983 | S. cerevisiae deletion strains, locus YNL248C, strain rpa49, hits give low values 0.992 | S. cerevisiae deletion strains, locus YNL250W, strain rad50, hits give low values 0.986 | S. cerevisiae deletion strains, locus YNL271C, strain bni1, hits give low values 0.993 | S. cerevisiae deletion strains, locus YNL298W, strain CLA4, hits give low values 0.998 | S. cerevisiae deletion strains, locus YNL307C, strain MCK1, hits give low values 1.01 | S. cerevisiae deletion strains, locus YNL322C, strain KRE1 (second series), hits give low values 1.02 | S. cerevisiae deletion strains, locus YNL322C, strain KRE1, hits give low values 0.971 | S. cerevisiae deletion strains, locus YNR049C, strain mso1, hits give low values 1.02 | S. cerevisiae deletion strains, locus YNR052C, strain pop2, hits give low values 0.996 | S. cerevisiae deletion strains, locus YOL006C, strain TOP1, hits give low values 0.935 | S. cerevisiae deletion strains, locus YOL012C, strain htz1 1.86 | S. cerevisiae deletion strains, locus YOL147C, strain pex11, hits give low values 0.992 | S. cerevisiae deletion strains, locus YOR001W, strain rrp6, hits give low values 0.993 | S. cerevisiae deletion strains, locus YOR061W, strain CKA2, hits give low values 0.964 | S. cerevisiae deletion strains, locus YOR069W, strain VPS5, hits give low values 1.01 | S. cerevisiae deletion strains, locus YOR070C, strain gyp1, hits give low values 1.02 | S. cerevisiae deletion strains, locus YOR080W, strain dia2, hits give low values 1.02 | S. cerevisiae deletion strains, locus YOR083W, strain WHI5, hits give low values 0.991 | S. cerevisiae deletion strains, locus YOR106W, strain vam3, hits give low values 1.01 | S. cerevisiae deletion strains, locus YOR136W, strain idh2, hits give low values 1 | S. cerevisiae deletion strains, locus YOR144C, strain elg1, hits give low values 0.981 | S. cerevisiae deletion strains, locus YOR184W, strain ser1, hits give low values 1.01 | S. cerevisiae deletion strains, locus YOR231W, strain MKK1, hits give low values 0.992 | S. cerevisiae deletion strains, locus YOR265W, strain rbl2, hits give low values 1.02 | S. cerevisiae deletion strains, locus YOR270C, strain vph1, hits give low values 1.03 | S. cerevisiae deletion strains, locus YOR290C, strain snf2, hits give low values 0.984 | S. cerevisiae deletion strains, locus YOR316C, strain cot1, hits give low values 0.981 | S. cerevisiae deletion strains, locus YPL051W, strain arl3, hits give low values 0.997 | S. cerevisiae deletion strains, locus YPL055C, strain LGE1, hits give low values 0.934 | S. cerevisiae deletion strains, locus YPL078C, strain atp4, hits give low values 0.996 | S. cerevisiae deletion strains, locus YPL106C, strain sse1, hits give low values 1.05 | S. cerevisiae deletion strains, locus YPL240C, strain hsp82, hits give low values 1 | S. cerevisiae deletion strains, locus YPL241C, strain CIN2, hits give low values 0.993 | S. cerevisiae deletion strains, locus YPL256C, strain CLN2, hits give low values 0.978 | S. cerevisiae deletion strains, locus YPR119W, strain clb2, hits give low values 0.999 | S. cerevisiae deletion strains, locus YPR141C, strain kar3, hits give low values 0.966 | S. cerevisiae deletion strains, locus YPR163C, strain tif3, hits give low values 1 | S. cerevisiae deletion strains, locus YPR167C, strain met16, hits give low values 0.982 | S. cerevisiae deletion strains, strain wtn01, hits give low values 0.982 | S. cerevisiae strains, strain wild type, hits give low values 0.984
